The text below walks through data of PubChem BioAssay (EPA / NIEHS).

Each structure is given as a SMILES string. Inconclusive results are not listed. Calls of active or inactive are those of the source. Rule for the calls: active = hit-call score of the fitted dose curve at least 0.9, where 1 is the maximum; inconclusive = response in the unintended direction; inactive = score below 0.9.

Read-out in this experiment: ABC Transporter (ABCB1), ABCB1 (gene 5243)
Briefly: CLD_ABCB1_24hr: CellzDirect (CLD) Gene Expression Assay for ABC Transporter (ABCB1) at 24 hours (AID 2283684).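 For AC50: potency for increase in ABCB1 mRNA relative to DMSO vehicle.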 How it is done:
CLD_24hr is a cell-based, multiplexed-readout assay that uses hepatocyte, a human liver primary cell, with measurements taken at 24 hours after chemical dosing in a 96-well plate.CLD_ABCB1_24hr is one of 16 assay component(s) measured or calculated from the CLD_24hr assay. It is designed to make measurements of mRNA induction, a form of inducible reporter, as detected with chemiluminescence signals by Quantitative Nuclease Protection Assay (qNPA) technology.Data from the assay component CLD_ABCB1_24hr was analyzed at the endpoint, CLD_ABCB1_24hr, in the positive analysis fitting direction relative to DMSO as the negative control and baseline of activity. Using a type of inducible reporter, gain-of-signal activity can be used to understand changes in the reporter gene as they relate to the gene ABCB1. Furthermore, this assay endpoint can be referred to as a primary readout. To generalize the intended target to other relatable targets, this assay endpoint is annotated to the transporter intended target family, where subfamily is ABC transporter.
Human hepatocyte cultures were treated daily for two consecutive days with fresh dosing solutions containing appropriate concentrations of the 320 ToxCast chemicals (chemical identities were blinded to CellzDirect and other ToxCast collaborators), vehicle control (0.2% DMSO), and positive control inducers as summarized in Table 1. Due to the large number of treatment groups and chemicals examined, the ToxCast chemicals were divided into two groups (spanning two independent cultures of hepatocytes from separate donor preparations (Hu778: ToxCast plates 1 and 2; Hu776: ToxCast plates 3 and 4). Each preparation of human hepatocyte cultures was treated with respective vehicle control, medium only control, set of six positive controls/reference chemicals for the five hepatic receptor pathways, and a subset of eight of the ToxCast chemicals (indoxacarb, pyrithiobac-sodium, norflurazon, cyhalofop-butyl, methomyl, thiram, acetochlor, and propiconazole). These replicate data, coupled with internal replicates designed within the blinded ToxCast chemical library, provided additional data to evaluate interindividual differences between hepatocyte preparations and their potential impact on chemical profiles.Cell morphology and integrity were evaluated using phase-contrast microscopy as an indicator of hepatocyte cell health (Tyson & Green, 1987). Cultures for each treatment group (i.e., media, vehicle [0.2% DMSO], positive control inducers [multiple concentrations], and the ToxCast chemicals [multiple concentrations]) were observed and cell morphology was assessed relative to vehicle control cultures at each harvest time point (0, 6, 24, or 48 h). […] Images were evaluated at the conclusion of the study to assess changes in cell integrity and account for the effects of chemical exposure on uncharacteristic changes in concentration-dependent gene expression profiles. The results from these determinations of apparent cytotoxicity were annotated (yes/no) alongside the corresponding qNPA data for reference.At the conclusion of each treatment period, hepatocyte cultures (96-well) were washed with 1 volume of HBSS, lysed by addition of 25 ul ArrayPlate lysis buffer (HTG, Tucson, AZ), and 70 ul/well of Denaturation Oil, denatured by incubation at 95C for 10 min, and frozen at approximately -70C until analysis by nuclease protection assay (qNPA) (Roberts et al., 2007). For qNPA analysis, cell lysates were thawed at 50C for approximately 30 min, qNPA probes were added, and samples were incubated at 95C for 10 min to begin the detection process by denaturing the target RNA, dissociating the duplexes and secondary structure hybridization. At the conclusion of the hybridization period, S1 nuclease reagent was added to each sample to digest all nonprotected nucleotides at 50C for 60-90 min. […]
With `C#CCC1=C(C)C(OC(=O)C2C(C=C(C)C)C2(C)C)CC1=O` (stereo not given), the result was inactive.

As for `CON=C(C(=O)OC)c1ccccc1CON=C(C)c1cccc(C(F)(F)F)c1`, the compound was classed as inactive.

Turning to `C[Si](Cn1cncn1)(c1ccc(F)cc1)c1ccc(F)cc1`, the AC50 was 4.51 µM (active).

As to `S=C1NCCN1`, the compound was classed as inactive.

As for `CCC(=NOC/C=C/Cl)C1=C(O)CC(C2CCOCC2)CC1=O` (stereo not given), the result was inactive.

For `Cc1ccn2nc(S(=O)(=O)Nc3c(F)cccc3F)nc2n1`, the compound was called inactive.

For `CC(COc1ccc(Oc2ccccc2)cc1)Oc1ccccn1` (stereo not given), the outcome was inactive.

Regarding `CC1(C(=O)Nc2ccc(O)c(Cl)c2Cl)CCCCC1`, the call was inactive.

In the case of `CCCSP(=O)(OCC)Oc1ccc(Br)cc1Cl` (stereo not given), the compound was called inactive.

Regarding `C[N+]1(C)CCCCC1`, the outcome was inactive.

As to `CC1=NNC(=O)N(/N=C/c2cccnc2)C1`, the result was inactive.

`O=c1ccc(=O)[nH][nH]1`: the result was inactive.

`COc1ccc(C(=CC(=O)N2CCOCC2)c2ccc(Cl)cc2)cc1OC`: the call was inactive.

Take `CCOP(=S)(OCC)SCCSCC`: the call was inactive.

Consider `CCc1cnc(C2=NC(C)(C(C)C)C(=O)N2)c(C(=O)O)c1` (stereo not given), for which the result was inactive.

In the case of `CC(Oc1cccc(Cl)c1)C(=O)O` (stereo not given), the outcome was inactive.

On to `CCCCSP(=O)(SCCCC)SCCCC`, for which the compound was classed as inactive.

As for `CNC(=O)ON=C(SC)C(=O)N(C)C`, the result was inactive.

For the compound `CCOP(=S)(Oc1cnc(C(C)(C)C)nc1)OC(C)C` (stereo not given), the outcome was inactive.

Regarding `COc1cc(OC)nc(Sc2cccc(Cl)c2C(=O)O)n1`, the result was inactive.

As to `CC(C)[C@H](C(=O)O[C@H](C#N)c1cccc(Oc2ccccc2)c1)c1ccc(Cl)cc1`, the compound was called inactive.

Take `CCCCOC(=O)[C@@H](C)Oc1ccc(Oc2ccc(C#N)cc2F)cc1`: the compound was called inactive.

`CCOP(=S)(OCC)Oc1ccc2c(C)c(Cl)c(=O)oc2c1`: the outcome was inactive.

On to `COP(=O)(NC(C)=O)SC` (stereo not given), for which the compound was called inactive.

Turning to `CCOP(=S)(OCC)OC(Cl)C(Cl)(Cl)Cl` (stereo not given), the outcome was inactive.

On to `CCOC(=O)CC(SP(=O)(OC)OC)C(=O)OCC` (stereo not given), for which the result was inactive.

Take `Cc1nn(-c2cc(NS(C)(=O)=O)c(Cl)cc2Cl)c(=O)n1C(F)F`: the call was inactive.

Take `CNC(=O)Oc1cccc2c1OC(C)(C)O2`: the compound was classed as inactive.

As to `CCc1cccc(CC)c1N(COC)C(=O)CCl`, the compound was called inactive.

With `CN(C)C(=O)Nc1cccc(C(F)(F)F)c1`, the compound was called inactive.

As to `CCOP(=S)(OCC)Oc1cc(C)nc(C(C)C)n1`, the result was inactive.

Turning to `CN(C)NC(=O)CCC(=O)O`, the call was inactive.

As to `CCCOCC(=Nc1ccc(Cl)cc1C(F)(F)F)n1ccnc1`, the AC50 was 32 µM (active).

On to `CC(C1CC1)C(O)(Cn1cncn1)c1ccc(Cl)cc1` (stereo not given), for which the compound was classed as inactive.

For `COc1cccc(C(=O)NN(C(=O)c2cc(C)cc(C)c2)C(C)(C)C)c1C`, the result was inactive.

`CCNc1nc(Cl)nc(NC(C)(C)C#N)n1`: the compound was called inactive.

As for `CC(=NC#N)N(C)Cc1ccc(Cl)nc1`, the compound was classed as inactive.

With `FC(F)C(F)(F)OCC(Cn1cncn1)c1ccc(Cl)cc1Cl` (stereo not given), the compound was classed as inactive.

For `COP(=O)(OC)OC(Br)C(Cl)(Cl)Br` (stereo not given), the compound was classed as inactive.

Regarding `CCOC(=O)COc1cc(-c2nn(C)c(OC(F)F)c2Cl)c(F)cc1Cl`, the call was inactive.

By AC50 is commonly meant the midpoint of the concentration-response curve, whichever way the signal moves.
